Test results from PubChem BioAssay (Tox21).
Records with an inconclusive call do not appear. Active and inactive are the calls of the source. Unless noted, calls come from the whole dose curve; as a rule, active = well fitted curve in the direction sought with a large enough effect in the repeat runs; inconclusive = weak or mixed curves; inactive = no such curve, though single readings can be large; an effect the other way counts as inactive or inconclusive.

Columns and labels:
[1] = qHTS assay for small molecules that induce genotoxicity in human embryonic kidney cells expressing luciferase-tagged ATAD5 (AID 651632); note: nearly all actives have a fitted effect of over 15% in size
Summary of the method: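 DMSO vehicle served as the control. HEK293T reporter cells, 16 hr at 37C, then 30 min Amplite at room temperature; ATAD5 induction is measured as luciferase activity.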

[2] = qHTS assay for small molecules that induce genotoxicity in human embryonic kidney cells expressing luciferase-tagged ATAD5 - cell viability (AID 651634; calls by dose curve; note: nearly all actives have a fitted effect of over 25% in size; note: potency is the fitted concentration of half-maximal effect)
Summary of the method: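 Here HEK293T cells with the ATAD5 luciferase reporter are incubated with test compounds for 15.5 hr, and cytotoxicity is then gauged by measuring protease activity in live cells using fluorescence.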

[3] = qHTS assay for small molecule disruptors of the mitochondrial membrane potential - cell viability (AID 720634; calls by dose curve; note: nearly all actives have a fitted effect of over 20% in size; note: potency is the fitted concentration of half-maximal effect)
Summary of the method: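 Viability of HepG2 cells is scored from ATP content by luminescence; cells are exposed to compound for 1 hr at 37 C and 5% CO2, then dosed with m-MPI dye before the CellTiter-Glo reagent.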

[4] = qHTS assay for small molecule disruptors of the mitochondrial membrane potential (AID 720635); note: potency is the fitted concentration of half-maximal effect
Summary of the method: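 HepG2 cells (2,000/well) attached overnight at 37C, then took compound for 1 hr at 37C, 5% CO2. Mito-MPS dye was added for 30 min; fluorescence was read at 490/535 nm (monomers) and 540/590 nm (aggregates).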

[5] = qHTS assay to test for compound auto fluorescence at 590 nm (red) in HepG2 cells (AID 720674)
Summary of the method: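 Intrinsic compound fluorescence in the red window (Ex/Em 540/590 nm) is measured in attached HepG2 cells exposed for 1 hr, DMSO vehicle as baseline, benchmarked to Rose Bengal sodium.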

[6] = qHTS assay to test for compound auto fluorescence at 535 nm (green) in HepG2 cells (AID 720675)
[7] = qHTS assay to test for compound auto fluorescence at 460 nm (blue) in HEK293 cells (AID 720678)
Summary of the method: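 Blue read-out at excitation 405 nm and emission 460 nm follows overnight compound exposure of HEK293 cells at 37C in 5% CO2. Activity is given as auto fluorescence equivalency to triamterene.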

[8] = qHTS assay to test for compound auto fluorescence at 590 nm (red) in HEK293 cells (AID 720679)
Summary of the method: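 Red channel, Ex/Em 540/590nm; signal expressed as equivalency to Rose Bengal sodium. HEK293, 2,000 cells/well, 10% dialyzed FBS; 23 nL compound pinned after 4-5 hr attachment; overnight 37C/5% CO2 before reading.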

[9] = qHTS assay to test for compound auto fluorescence at 535 nm (green) in HEK293 cells (AID 720680)
[10] = qHTS assay to test for compound auto fluorescence at 535 nm (green) in HEK293 cell free culture (AID 720682)
Summary of the method: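 Green-channel intensity (Ex/Em 485/535 nm) was recorded from compound-treated wells containing only DMEM with 10% FBS. Fluorescein provided the equivalency standard.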

[11] = qHTS assay to test for compound auto fluorescence at 590 nm (red) in HEK293 cell free culture (AID 720683)
Summary of the method: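 Tox21 10K library compounds were pinned into cell-free DMEM with 10% FBS and fluorescence was read at excitation 540 nm. Activity is expressed as Rose Bengal sodium equivalency.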

[12] = qHTS assay to test for compound auto fluorescence at 590 nm (red) in HepG2 cell free culture (AID 720684)
Summary of the method: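 Readout: intrinsic compound fluorescence at 590 nm emission after 540 nm excitation, scaled to Rose Bengal sodium. Matrix was cell-free MEM with 10% FBS; DMSO vehicle wells served as control.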

[13] = qHTS assay to test for compound auto fluorescence at 460 nm (blue) in HepG2 cell free culture (AID 720685)
Summary of the method: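 Cell-free plates of MEM plus 10% FBS received 23 nL compound or DMSO vehicle; blue-channel (405/460 nm) intensity scored against triamterene as reference fluorophore.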

[14] = qHTS assay to test for compound auto fluorescence at 535 nm (green) in HepG2 cell free culture (AID 720686)
[15] = qHTS assay to test for compound auto fluorescence at 460 nm (blue) in HepG2 cells (AID 720687)
Summary of the method: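 Cells (2,000/well in MEM with 10% FBS) attached overnight at 37 C, then were exposed to compound or DMSO for 1 hr at 37 C, 5% CO2. Fluorescence read at Ex/Em 405/460 nm, expressed as triamterene-equivalent signal.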

[16] = molecular target: Glucocorticoid receptor (Homo sapiens) (UniProt P04150); assay: qHTS assay to identify small molecule antagonists of the glucocorticoid receptor (GR) signaling pathway (AID 720692; active = well fitted inhibition curve with a large enough effect in the signal ratio in the repeat runs, not every such curve was filed as active; the % refers to the signal ratio)
Chain of Glucocorticoid receptor (Homo sapiens) (P04150 whole entry, looked up): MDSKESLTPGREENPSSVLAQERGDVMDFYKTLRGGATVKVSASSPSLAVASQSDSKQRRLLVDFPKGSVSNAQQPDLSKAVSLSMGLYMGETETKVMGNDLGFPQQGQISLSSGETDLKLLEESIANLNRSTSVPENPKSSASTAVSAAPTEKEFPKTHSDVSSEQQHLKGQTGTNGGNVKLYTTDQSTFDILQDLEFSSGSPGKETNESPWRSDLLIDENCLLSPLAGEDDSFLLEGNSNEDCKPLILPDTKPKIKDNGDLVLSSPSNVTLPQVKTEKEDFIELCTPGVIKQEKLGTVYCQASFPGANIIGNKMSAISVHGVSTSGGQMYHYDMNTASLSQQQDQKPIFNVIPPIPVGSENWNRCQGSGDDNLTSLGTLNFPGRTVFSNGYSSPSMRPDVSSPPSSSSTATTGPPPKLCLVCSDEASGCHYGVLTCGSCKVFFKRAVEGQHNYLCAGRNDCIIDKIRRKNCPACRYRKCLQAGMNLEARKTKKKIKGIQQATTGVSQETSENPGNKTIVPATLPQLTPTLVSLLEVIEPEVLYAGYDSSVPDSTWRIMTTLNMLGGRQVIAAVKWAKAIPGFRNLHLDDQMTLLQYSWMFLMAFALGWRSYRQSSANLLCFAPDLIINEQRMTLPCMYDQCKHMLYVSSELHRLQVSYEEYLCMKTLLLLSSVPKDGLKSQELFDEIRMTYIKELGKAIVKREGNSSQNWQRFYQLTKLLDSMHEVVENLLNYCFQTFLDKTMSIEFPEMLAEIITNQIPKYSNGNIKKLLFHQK
Summary of the method: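 In a 1536-well cell format, compounds were added 4 h after seeding GR-bla HeLa cells, together with dexamethasone at 5 nM final; reporter activity was measured by FRET-substrate fluorescence following 18 h at 37 C.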

[17] = qHTS assay for small molecule agonists of the p53 signaling pathway - cell viability (AID 651633; calls by dose curve; note: nearly all actives have a fitted effect of over 30% in size; note: potency is the fitted concentration of half-maximal effect)
Summary of the method: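 p53RE-bla cells, seeded at 4,000 per well and rested 5 h at 37 C/5% CO2, received compounds in DMSO for 16 h at 37 C. CellTiter-Glo was then added, and luminescence was read after 30 min at room temperature to gauge cytotoxicity.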

[18] = qHTS assay to test for compound auto fluorescence at 460 nm (blue) in HEK293 cell free culture (AID 720681)
Summary of the method: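 Test compounds were pinned into cell-free culture medium (DMEM with 10% FBS) and fluorescence was read directly at Ex/Em 405/460 nm. Signals were expressed as fluorescence equivalents of triamterene, with DMSO vehicle as control.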

[19] = molecular target: Glucocorticoid receptor (Homo sapiens) (UniProt P04150); assay: qHTS assay to identify small molecule agonists of the glucocorticoid receptor (GR) signaling pathway (AID 720691; active = well fitted activation curve with a large enough effect in the signal ratio in the repeat runs, not every such curve was filed as active; the % refers to the signal ratio); settings: GR-bla HeLa, beta-lactamase reporter ratio, 18 h; activation: at 62.4 µM (top of the series)
Summary of the method: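 Compounds in DMSO, alongside positive controls, were added to GR-bla HeLa reporter cells and incubated 18 h at 37 C; GRE-driven beta-lactamase was detected by fluorescence after 2 h with FRET substrate at room temperature.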
% is set by controls: 0 for no effect and ±100 for the full control effect.

CCc1ccc(O)c(C(C)(C)C)c1
inactive: Potency [1] | Potency [2] | Potency [3] | Potency [5] | Potency [6] | Potency [7] | Potency [8] | Potency [9] | Potency [10] | Potency [11] | Potency [12] | Potency [13] | Potency [14] | Potency [15] | Potency [16]
active: Potency [4] 8.63 µM

CC(NCCC(c1ccccc1)c1ccccc1)c1ccccc1 (configuration not stated)
inactive: Potency [1] | Potency [3] | Potency [5] | Potency [6] | Potency [7] | Potency [8] | Potency [18] | Potency [10] | Potency [11] | Potency [12] | Potency [13] | Potency [14] | Potency [15]
active: Potency [17] 29.8 µM | Potency [4] 8.8 µM

Clc1ccc(C(Cn2ccnc2)OCc2c(Cl)cccc2Cl)c(Cl)c1 (configuration not stated)
inactive: Potency [1] | Potency [2] | Potency [3] | Potency [4] | fluorescence, relative to Rose Bengal [5] 0.526% [at 18.6 µM] | fluorescence, % of fluorescein control [6] -0.003% [at 18.6 µM] | fluorescence, % of triamterene [7] -0.277% [at 18.6 µM] | fluorescence, % of fluorescent control [8] -0.295% [at 18.6 µM] | fluorescence, % of fluorescein [9] 0.16% [at 18.6 µM] | fluorescence, % of fluorescent control [18] -0.0423% [at 18.6 µM] | activity change [10] -0.0265% [at 18.6 µM, stronger effect = higher value] | fluorescence, % of fluorescent control [11] -0.276% [at 18.6 µM] | fluorescence, % of Rose Bengal [12] -0.46% [at 18.6 µM] | fluorescence, % of fluorescent control [13] 0% [at 18.6 µM] | fluorescence, % of fluorescein control [14] 0.0431% [at 18.6 µM] | fluorescence, % of fluorescent control [15] 0.116% [at 18.6 µM]

CC(C)c1ccc(O)c(C(C)C)c1
active: Potency [4] 15.4 µM
inactive: Potency [1] | Potency [17] | Potency [3] | Potency [5] | Potency [7] | Potency [8] | Potency [9] | Potency [11] | Potency [12] | Potency [13] | Potency [14] | Potency [15]

CCCCNc1c(C(=O)OCC)c(C)nc2c1cnn2CC
inactive: Potency [1] | Potency [17] | Potency [2] | Potency [5] | Potency [6] | Potency [8] | Potency [9] | Potency [18] | Potency [10] | Potency [11] | Potency [12] | Potency [13] | Potency [14] | Potency [15] | Potency [19] | Potency [16]

CC(C)(C)C1=CC(=O)C=C(C(C)(C)C)C1=O
inactive: Potency [1] | Potency [5] | Potency [6] | Potency [7] | Potency [8] | Potency [9] | Potency [18] | Potency [10] | Potency [11] | Potency [12] | Potency [13] | Potency [14] | Potency [15] | Potency [19]
active: Potency [2] 30.6 µM | Potency [3] 61.1 µM | Potency [4] 7.7 µM

CCN(CC)CCOc1ccc(C(O)(Cc2ccc(Cl)cc2)c2ccc(C)cc2)cc1 (configuration not stated)
active: Potency [17] 29.8 µM
inactive: Potency [1] | Potency [3] | Potency [5] | Potency [7] | Potency [8] | Potency [9] | Potency [18] | Potency [10] | Potency [11] | Potency [12] | Potency [13] | Potency [14] | Potency [15]

C=CC(=O)OCC(O)COc1ccccc1 (configuration not stated)
inactive: Potency [1] | Potency [3] | Potency [5] | Potency [6] | Potency [7] | Potency [8] | Potency [18] | Potency [11] | Potency [12] | Potency [13] | Potency [14] | Potency [15]
active: Potency [17] 54.5 µM

CCCCCCCC/C=C\CCCCCCCC(=O)NCc1ccc(O)c(OC)c1
active: Potency [4] 11.9 µM
inactive: Potency [1] | Potency [2] | Potency [3] | Potency [5] | Potency [6] | Potency [7] | Potency [8] | Potency [9] | Potency [18] | Potency [10] | Potency [11] | Potency [12] | Potency [13] | Potency [14] | Potency [15]

CC(C(O)c1ccccc1)N(C)CCOC(c1ccccc1)c1ccccc1 (configuration not stated)
inactive: Potency [1] | Potency [2] | Potency [3] | Potency [5] | Potency [6] | Potency [7] | Potency [8] | Potency [9] | Potency [18] | Potency [10] | Potency [11] | Potency [12] | Potency [13] | Potency [14] | Potency [15] | Potency [19]

CCCCCCCCCCCCCC[n+]1ccccc1
active: Potency [4] 21.7 µM
inactive: Potency [1] | Potency [2] | Potency [3] | Potency [5] | Potency [6] | Potency [8] | Potency [9] | Potency [18] | Potency [10] | Potency [11] | Potency [12] | Potency [13] | Potency [14] | Potency [15]
